# Pf growth 96h: P. falciparum growth inhibition at 96 hours | P. falciparum luciferase reporter growth, 96 h | Potency, µM (top dose mostly 28.7 µM), usual class: inhibitors | actives 6.9% (n = 320,000)
#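 Two parasite generations (96 h, 37 C, 5% CO2) of compound exposure in infected erythrocytes (0.05% parasitemia, 2% hematocrit). Luciferase-reporter P. falciparum; decreased luminescence indicates inhibited growth, aimed at apicoplast-acting delayed death.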
# CHX counter: affects cycloheximide protein synthesis inhibition readout, counter-screen | cell reporter, cycloheximide protein synthesis inhibition counterscreen | max response, % | actives 12% (n = 300,000); in the data active = max response mostly above about 13%, no sharp cut-off; inactive = mostly below about 14%; note: read at 38.3 µM for the half of the compounds with a filed dose
# Pf growth 48h: inhibits P. falciparum growth in the first generation, 48 h; P. falciparum luciferase growth in erythrocytes, 48 h; Potency, µM (highest dose often 28.7 µM), usual class: inhibitors; actives 5.9% (n = 310,000)
#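 Luminescence readout; reporter = integrated firefly luciferase in P. falciparum. RBC culture at 2% hematocrit, 0.1% parasitemia final, 37 C/5% CO2; decreased signal taken as growth inhibition.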
# Giardia FBPA inh: inhibitors of Giardia lamblia fructose-1,6-bisphosphate aldolase | purified Giardia FBPA | Potency, µM (series often up to 59.6 µM), most hits filed as inhibitors | actives 0.71% (n = 290,000); note: nearly all actives have a fitted effect of over 55% in size
# Target sequence (A8B2U2 whole entry, looked up): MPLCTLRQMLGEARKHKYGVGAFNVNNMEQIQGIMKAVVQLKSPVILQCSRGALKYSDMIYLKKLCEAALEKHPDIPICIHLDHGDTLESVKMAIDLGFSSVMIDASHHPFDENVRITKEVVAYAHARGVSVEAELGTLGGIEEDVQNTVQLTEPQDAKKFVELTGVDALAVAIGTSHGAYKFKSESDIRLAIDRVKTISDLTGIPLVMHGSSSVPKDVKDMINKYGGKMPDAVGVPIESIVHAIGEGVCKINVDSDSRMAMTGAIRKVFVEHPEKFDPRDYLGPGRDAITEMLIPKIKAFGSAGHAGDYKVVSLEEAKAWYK
#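 40 nM FBPA preincubated 10 min at RT with compound (up to 57.5 uM final), then substrate plus GAPDH/TPI/NAD/arsenate coupling and diaphorase/resazurin added. Fluorescence read after 20 min at RT, 525/598 nm.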
# Shiga inhibitor: inhibitors of Shiga toxin in Vero cells | Vero cells, Shiga toxin protein synthesis inhibition reporter | inhibition, % at 38.7 µM | actives 9.2% (n = 290,000) | AID 2315; in the data active = inhibition mostly above about 28%, no sharp cut-off; inactive = mostly below about 43%
# NS1 function inh: blocks influenza NS1 protein function; actives 0.4% (n = 270,000); AID 2326; Potency, µM (top dose mostly 46.1 µM); calls by dose curve; note: actives are rising curves; nearly all actives have a fitted effect of over 50% in size
#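 In this qHTS, NS1 from influenza A is expressed in budding yeast, where it slows growth. Cells are switched from glucose to 2% galactose medium (pH 6.0, -URA), treated with compound, and growth recovery is read at OD600.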
# A number is an active result; - = inactive; ? = inconclusive; . = not tested or not shown; + = active, no number; [ ] = dose if it differs, or a comment. This is a sample that favours compounds with a hit; in the whole collection about 21% have one here. Unless noted, calls come from the whole dose curve; as a rule, active = well fitted curve in the direction sought with a large enough effect; inconclusive = small, poorly fitted or top-dose-only effect, or another doubt; inactive = no such curve, though single readings can be large; an effect the other way counts as inactive or inconclusive.
SMILES,Pf growth 96h,CHX counter,Pf growth 48h,Giardia FBPA inh,Shiga inhibitor,NS1 function inh
OCCNCc1cc(Br)ccc1OCc1ccccc1,-,-,-,-,-,-
CN(Cc1ccccc1)C(=O)c1[nH]cnc1C(=O)Nc1ccon1,?,.,-,.,.,.
Cc1ccc(NC(=O)/C=C/c2ccc([N+](=O)[O-])s2)c(C)c1,3.29µM,22.2,10.4µM,-,+,-
Cc1nc2c(C(=O)NCc3ccc4c(c3)OCO4)cnn2c(C)c1Cc1ccc(F)cc1Cl,13µM,-,?,-,-,?
COc1ccc(C2=NOC(Cn3nc(C(=O)NCc4ccccc4OC)cc3-c3ccccc3)C2)cc1 (stereo not given),?,.,13.1µM,.,.,.
CC/C(=N\NC(=O)Nc1ccccc1)c1c(O)n(Cc2ccccc2)c(=O)[nH]c1=O,-,35,-,-,105,-
CCCn1c2ccccc2c2cnn(CC(=O)NCCCN3CCCCC3)c(=O)c21,?,-,-,.,-,-
COc1ccc(-n2c(=O)c(-c3cccs3)nc3cnc(OC)nc32)cc1,.,.,.,-,.,.
CN(CCOc1cccc2ccccc12)Cc1ccccc1,4.1µM,-,-,?,-,-
COc1ccc(OCC(=O)Nc2ccccc2OC)cc1,?,-,.,-,-,-
CCOc1cc(/C=C(/NC(C)=O)C(=O)O)cc(Cl)c1OCc1ccc(Br)cc1,?,-,-,-,-,-
CC(NC(=O)c1ccc(Cl)cc1)c1nnc(SCC(=O)NC2=NCCS2)n1C (stereo not given),?,-,-,-,-,-
O=C(O)Cn1c(=O)n(Cc2ccccc2)c2ccccc21,?,-,-,-,-,-
CCCN1CCN(S(=O)(=O)c2ccc(-n3cnnn3)cc2)CC1,-,-,-,.,-,-
CCCN1CCN(CCCNC(=O)c2cc3c(s2)-c2c(C)cccc2OC3)CC1,-,-,?,-,-,-
COc1ccccc1-n1c(SCC(=O)O)nnc1-c1ccc(S(=O)(=O)N2CCCCC2)cc1,12µM,-,-,-,-,-
CC(C)=C1SC(N2CCN(c3cccc(Cl)c3)CC2)=NC1=O,-,-,-,-,-,-
COCCn1c(SCc2csc(-c3ccccc3)n2)nc2ccccc21,12µM,-,-,-,-,-
COc1ccc(OCC(O)CNC(=O)c2ccccc2C(=O)O)cc1 (stereo not given),?,-,-,-,-,-
O=C(Sc1cccc2cccnc12)c1ccc(F)cc1,?,-,6.6µM,?,-,.
COC(=O)c1c(C)oc(C)c1S(=O)(=O)N1CCOCC1,-,-,-,-,-,-
Cc1ccc(S(=O)(=O)N[C@H]2COC(=O)[C@@H](C)COC(=O)[C@H](C)NC(=O)C/C=C\[C@H]2C)cc1,.,.,.,-[12.9 µM],.,.
O=C(O)c1ccc(-c2nnc(-c3cccc(Br)c3)o2)cc1,-,20,-,-,35,-
CCC(=O)c1cc(F)c(N2CCN(CC)CC2)cc1C,-,-,.,-,-,-
O=C(CN1C(=O)COc2ccc(S(=O)(=O)N3CCOCC3)cc21)Nc1cccc(Cl)c1,-,-,-,.,-,-
SMILES,Pf growth 96h,CHX counter,Pf growth 48h,Giardia FBPA inh,Shiga inhibitor,NS1 function inh
COc1ccc(C2CC(=O)C(C=NCCN3CCNCC3)=C(O)C2)cc1OC (stereo not given),13µM,-,-,-,-,-
C[C@]12C(=O)N(c3cccc(Cl)c3)C(=O)N1[C@H]1c3ccccc3OC[C@@H]1[C@H]2c1ccccc1,10µM,-,-,-,-,-
CCC(=O)Nc1nnc(S(=O)(=O)N(C)c2cc(C)cc(C)c2)s1,-,-,-,-,-,-
O=C(C1CCC(=O)N(C2CC2)C1)N1CCC(Oc2cccc(C(F)(F)F)c2)CC1 (stereo not given),-,24,?,-,-,-
CCC1CCCCN1C(=O)CCNS(=O)(=O)c1ccc2c(c1)oc(=O)n2C (stereo not given),2.3µM,-,?,.,-,-
O=C(NNC(=O)c1cccs1)c1cccc(F)c1,?,-,-,-,-,-
COc1ccc(CNc2nc3ccccc3n2Cc2ccc(C)cc2)cc1OC,?,-,?,-,-,-
CCCn1nnc(NC(=O)C(c2ccccc2)c2ccccc2)n1,-,-,-,-,-,-
COCc1c(C(=O)N/N=C/c2cccc3ccccc23)nnn1-c1nonc1N,?,-,-,-,-,.
C[C@]12CCC3c4ccc(O)cc4CCC3[C@@H]1CCC2=O (stereo not given in full),.,.,.,-,.,.
O=C(c1cccc(Br)c1)N1CCCC1,-,-,.,-,-,-
CCC(=O)c1ccc(N2CCN(C(=O)c3ccccc3F)CC2)c(F)c1,-,-,-,-,-,.
O=C(C1CC(=O)N(C2CCCCC2)C1)N1CCC2(CC1)OCCO2 (stereo not given),-,13,-,-,-,-
Cc1ccc(S(=O)(=O)Nc2ccc(Nc3ccccc3)cc2)cc1,?,-,-,-,-,-
O=C(CNC(=O)N1CC(=O)Nc2ccccc21)NCCc1cccc(F)c1,-,-,-,-,-,-
CCOc1ccc(-c2nnc(NC(=O)Cc3cc(OC)c(OC)c(OC)c3)o2)cc1,-,17.9,-,-,72.9,-
CCCN1CCN(C(=O)c2ccc3nc(CC)c(CC)nc3c2)CC1,-,-,-,-,-,-
O=C1C=C(Nc2ccc(Cl)cc2)C(=O)N1c1ccc(Cl)cc1,-,-,-,-,-,-
Cc1cccc(NC(=O)c2cc3c(s2)-c2c(C)cccc2OC3)n1,-,10,-,-,-,-
COc1cc(C(CCN2CCCCC2)c2c(OC)cc(OC)c3c(-c4ccccc4)cc(=O)oc23)cc(OC)c1OC (stereo not given),5.9µM,-,10µM,-,-,-
CCOC(=O)c1c(C)n(C)c2ccc(OC(=O)c3ccc(N4C(=O)CCC4=O)cc3)cc12,?,-,-,-,-,-
CCN1CCN(Cc2nc3c(c(=O)n(C)c(=O)n3C)n2CCc2ccccc2)CC1,12µM,-,-,-,-,-
Cc1ccccc1N=Nc1c(C)[nH]n(-c2ccccc2)c1=O,-,-,-,-,-,-
COc1cccc(C(=O)Nc2ccc(NC(=O)C3CC3)nc2)c1,-,18,-,-,-,-
O=C(N/N=C/c1cc2c(cc1Cl)OCO2)c1ccc2c(c1)OCCO2,?,41.9,-,-,70.2,-
SMILES,Pf growth 96h,CHX counter,Pf growth 48h,Giardia FBPA inh,Shiga inhibitor,NS1 function inh
COc1ccc(-c2coc3cc(OC(=O)N4CCOCC4)ccc3c2=O)cc1,?,26,-,-,31,-
CCOc1ccc(-c2cc(C(=O)N3CCN(c4ccccn4)CC3)c3ccccc3n2)cc1,.,35,-,-,54,-
Cc1ccc(Cl)cc1NC(=O)CCS(=O)(=O)c1cccc2nonc12,-,-,-,-,-,-
CN(CC(=O)NCc1ccco1)CC(=O)Nc1c(Cl)cccc1Cl,-,.,-,.,.,.
CCSc1ccc(-c2ccco2)nn1,-,48,-,-,85,.
O=C(c1ccc([N+](=O)[O-])cc1)N1CCN(c2ncc(Br)cn2)CC1,-,-,-,-,-,-

# Compound activity deposited in PubChem by National Center for Advancing Translational Sciences (NCATS).
